The results in this text go back to ChEMBL document CHEMBL4513216, “Probing the Open Global Health Chemical Diversity Library for Multistage-Active Starting Points for Next-Generation Antimalarials” (ACS Infect Dis, 2020).

Among all 68,000 compounds or so, about 2,700 (4%) showed an effect of 50% or more. Only a selection was taken, and strong results are over-represented in it overall.

For the test, the system named is Plasmodium berghei. The experiment in a line: Screen against P. berghei liver stage (PbLuc), transformed with Luciferase, at 2uM. The settings on record: tested at 2 uM. The test is classed as functional, HepG2.
For `CSCC(CCO)NC(=O)Nc1ccc(Br)cc1` (stereo not drawn), the INHIBITION worked out at -39.48%.
With `Fc1cccnc1O[C@@H]1CN(Cc2ccco2)[C@@H]2CCCO[C@@H]21` the figure was -8.22%.
For `O=C(c1ccncc1)N1C[C@H]2CC[C@@H](C1)N(C(=O)C1CCCC1)C2` the value was 63.1%; for `c1coc(CN2CCCC3(COCCN(Cc4c[nH]nn4)C3)C2)c1` (stereo not drawn), -10.66%.
With `Cn1c(-c2ccccc2Cl)nc2cc(C(=O)NCC3(CO)CC3)cnc21`, the INHIBITION came out at 58.53%.
With `Cc1nn(-c2ccccc2)cc1C(=O)N1CCCN2CCCC2C1` (stereo not drawn), the INHIBITION was 20.11%.
For the compound `O=C(COC1CCCCC1)Nc1ccn(CCc2ccncc2)n1`, the INHIBITION was found to be 13.99%.
With `CN(C)C(=O)CN1CCC(c2c(C(N)=O)sc3ncccc23)C1` (stereo not drawn) the figure was -21.9%.
With `Cc1cnnn1Cc1nnn2c1CN(Cc1cccs1)CCC2` the figure was 12.29%.
With `CNC(=O)c1ccc(C(=O)N2CCCC(n3cc(C)cn3)C2)cn1` (stereo not drawn), the INHIBITION turned out to be 16.64%.
For the compound `Oc1cc(-c2nccs2)nc(C2CCN(Cc3cccs3)CC2)n1`, the INHIBITION is given as -14.73%.
With `CCc1nnsc1C(=O)N(C)Cc1nnc2n1CCC2`, the INHIBITION was -8.74%.
Turning to `Cc1cc(C(=O)N2CCCC2c2c(C)nn(C)c2C)no1` (stereo not drawn), the INHIBITION is 43%.
Consider `COCCN1CCCC(O)(CN2CCN(c3ncccc3C)CC2)C1=O` (stereo not drawn), for which the INHIBITION was determined as 75.47%.
As to `Cc1cccc(CN2CCCCC23CCNC3)n1` (stereo not drawn), the INHIBITION is given as 22.16%.
In the case of `CS(=O)(=O)NCCCN1CCCC1c1cccc(Br)c1` (stereo not drawn), the INHIBITION was -8.52%.
As for `Cc1nnc2n1CCN(Cc1csc(-c3cnn(C)c3)n1)C2`, the INHIBITION came to 57.34%.
`Cn1cccc1CN(C(=O)CC(CC(=O)O)c1cccs1)C1CC1` (stereo not drawn): the INHIBITION was 81.52%.
With `COc1cccc(OCC(=O)NS(=O)(=O)c2cccnc2)c1` the figure was 11.09%; with `NCC1CCN(C2CCN(c3ccc(-c4ccco4)cc3)CC2)C1` (stereo not drawn), 74.44%.
For the compound `Cc1ccccc1C1CCCN(C(=O)c2c[nH]c(=O)c(Cl)c2)C1` (stereo not drawn), the INHIBITION is given as 23.16%.
With `CNc1ncc(CN2CCC(CCc3ccccc3)CC2)cn1`, the INHIBITION is listed as 49.87%.
For `Cc1cncc(C(=O)N2CCN(c3cnn(C)c(=O)c3)CC2)c1`, the INHIBITION worked out at 41.05%.
Take `O=C(c1cc(-c2ccc(O)cc2)n[nH]1)N1CCCC1c1cccnc1` (stereo not drawn): the INHIBITION is 35.01%.
Consider `CCn1c(SCC(N)=O)nnc1C(C)NC(=O)c1ccc(Cl)cc1` (stereo not drawn), for which the INHIBITION was 11.4%.
In the case of `CC(C)c1nc2c(n1C)CCN(CC(=O)Nc1nccs1)C2`, the INHIBITION is -15.91%.
On to `Cc1ccc(C(=O)N2CC(C(N)=O)O[C@H](C)C2)c(C)c1` (stereo partly drawn), for which the INHIBITION is -3.25%.
For `Cc1cc(C(=O)NC2(c3ccc(Br)cc3)CC2)n(C)n1`, the INHIBITION is on record as -25.71%.
On to `Cc1cccc(CN2C[C@@H]3COC[C@]3(CNC(=O)c3ccccc3)C2)n1`, for which the INHIBITION came to 59.04%.
As for `CC[C@@H]1N(Cc2ccccn2)CCC[C@]12CCC(=O)N2CCOC`, the INHIBITION is 51.05%.
Consider `CCC(C)n1cnc(S(=O)(=O)N(C)c2cccnc2N(C)C)c1` (stereo not drawn), for which the INHIBITION worked out at 11.9%.
For the compound `Cc1nc(-c2ccsc2)ccc1C(=O)NCCN1CCOCC1`, the INHIBITION is 13%.
Take `COc1ccc(OC2CCN(C(=O)CCc3n[nH]c(C)n3)CC2)cc1`: the INHIBITION was -2.77%.
Regarding `CNC(=O)c1cccnc1NCc1ccc(-n2cccn2)cc1`, the INHIBITION came to -6.98%.
Regarding `Cc1nc(-c2ccco2)ccc1C(=O)NCCCN1CCOCC1`, the INHIBITION came to -48.23%.
In the case of `CCc1nc(CN2CCN(C(=O)CCc3ccccc3)CC2)cs1`, the INHIBITION was 36.32%.
In the case of `O=C(c1ccsc1)N1CCO[C@@H]2CN(Cc3cccs3)C[C@@H]2C1`, the INHIBITION came to 78.93%.
On to `CC(Nc1cccc2c1OCCO2)C(=O)Nc1cccc(C#N)c1` (stereo not drawn), for which the INHIBITION is 17.64%.
With `CC(C)CN1CCN(C(=O)c2[nH]nnc2Nc2ccccc2F)CC1` the figure was -19.92%; with `Cc1nc(C)n(C2CCCN(C(=O)c3cncnc3C)C2)n1` (stereo not drawn), 62.82%.
On to `CN(Cc1cccnc1)C[C@H]1OC[C@@H]2CCN(C(=O)C3CC3)C[C@@H]21`, for which the INHIBITION is 8.62%.
For the compound `CS(=O)(=O)N1CCN(C(=O)c2cc(-c3cccs3)cs2)CC1`, the INHIBITION is -23.8%.
In the case of `O=S(=O)(NCCCn1cccn1)c1ccc2c(c1)CCC2`, the INHIBITION amounted to 42.26%.
Take `Cc1ccc(N2C[C@H]3CCN(Cc4ccncc4)C[C@H]3C2)nn1`: the INHIBITION is given as 16.63%.
As for `CCCc1nc(NCc2c(C)nn(CCC)c2C)c2cnn(C)c2n1`, the INHIBITION was 32.53%.
Regarding `Cn1c(-c2ccccc2Cl)nc2cc(C(=O)NC(CO)CO)cnc21`, the INHIBITION was determined as 56.89%.
As for `O=C(NCCCn1cccn1)C1CCC(=O)N(Cc2ccccc2F)C1` (stereo not drawn), the INHIBITION is recorded as 12%.
For `COc1cccc(-c2noc(-c3ccc(NCC4CC4)nc3)n2)c1OC`, the INHIBITION is -57.64%.
As to `COc1ccc(F)cc1C(=O)N(C)[C@@H]1CC[C@@H](O)[C@@H]1O`, the INHIBITION is 16.87%.
Turning to `COc1ccc(NC(C)=O)cc1OCc1cccnc1`, the INHIBITION was 5.44%.
As for `Cc1ccc(N2C[C@H]3OCC[C@H]3[C@H](C(=O)NCc3ccco3)C2)nn1`, the INHIBITION is listed as 65.78%.
As for `CCc1noc(CS(=O)(=O)Cc2ccccc2C)n1`, the INHIBITION stood at 30.59%.
In the case of `c1ncn(CC2CCCN(Cc3nc(C4CC4)no3)C2)n1` (stereo not drawn), the INHIBITION is on record as -8.84%.
Turning to `Cc1cn2c(n1)C(CNCc1ccc(C)s1)CCC2` (stereo not drawn), the INHIBITION was -35.26%.
For the compound `CCCNc1ncc(CN2CCC3(CC2)CNC(=O)C3)cn1`, the INHIBITION worked out at 29.94%.
For `CN(C)c1nccc(-c2c[nH][nH]c2=O)n1` the value was 3.97%; for `Cc1nc(CNC(=O)NC2CCN(c3ncccn3)CC2)cs1`, 56.78%; for `CCOCC(=O)N1CCC(Oc2ccc(Cl)cn2)CC1`, -4.69%.
`Clc1cnccc1N1CCC(OC2CCOCC2)CC1`: the INHIBITION was determined as -76.37%.
Take `COCC(=O)N1CC[C@]2(O)CCN(C(=O)CCc3ccsc3)C[C@@H]2C1`: the INHIBITION is listed as -11.68%.
For `CCN1C[C@H]2C3(CCN(C(=O)NC(C)C)CC3)CC[C@@]2(C(=O)NC)C1`, the INHIBITION is 45.36%.
In the case of `CC(C)n1cnc2c1C(C(=O)N1CCCC1)N(S(C)(=O)=O)CC2` (stereo not drawn), the INHIBITION was 29.19%.
With `Nc1nc(CN2CCN(c3nccs3)CC2)cs1`, the INHIBITION came to -4.26%.
Take `c1cc(CN2CCC3(CC2)COC(COCC2CC2)C3)co1` (stereo not drawn): the INHIBITION is 15.02%.
`CC(CNC(=O)c1c[nH]nn1)Oc1ccc(Cl)cc1` (stereo not drawn): the INHIBITION is reported as -4.64%.
For `Cn1nc(-c2cccs2)cc1[C@H]1CN2CC[C@H]1C[C@@H]2CN` the value was 34.24%; for `Cc1ccccc1CN(CCN(C)C)Cc1ccc(C(=O)O)cc1`, 34.07%.
For `CSc1ncccc1C(=O)NCc1ccc(N(C)C)cc1`, the INHIBITION was 10.65%.
On to `N#Cc1ccc(N2CCCN(CC(=O)N3CCOCC3)CC2)cc1`, for which the INHIBITION stood at -45.9%.
Consider `Cc1ccc(N(CC(=O)c2ccc(Br)cc2)C2=NCCCCC2)cc1`, for which the INHIBITION is -13.56%.
Regarding `Cc1cc(C)n(CC2CCCCN2CCC(=O)Nc2cc(C)on2)n1` (stereo not drawn), the INHIBITION stood at 21.39%.
For the compound `CNC(=O)N1CC[C@@H]2CN(Cc3cccnc3)S(=O)(=O)[C@@H]2CC1`, the INHIBITION is -23.02%.
As for `CC(=O)N[C@@H]1CN(Cc2oc3ccccc3c2C)C[C@H]1c1ccc(C)o1`, the INHIBITION was determined as 3.92%.
For the compound `O=C(CCn1ncc2ccccc21)N1CCCC(Cc2cccnc2)C1` (stereo not drawn), the INHIBITION is recorded as 20.44%.
With `COCCN1CCC2(CC1)CC(CC(N)=O)c1ccc(F)cc12` (stereo not drawn) the figure was 53.06%.
For `Cc1cc(C2CCCN(C(=O)COc3cc(C)on3)C2)n[nH]1` (stereo not drawn) the value was 60.64%.
Regarding `COCCN1CCOCC2(CCN(c3cnccn3)CC2)C1`, the INHIBITION was 50.85%.
With `Cc1cc(N2CCC3(CCC(=O)N(CCO)C3)CC2)nc(N(C)C)n1`, the INHIBITION is 19.59%.
Take `CC(=O)N(C)CC(=O)NC1(c2ccc(Cl)c(Cl)c2)CC1`: the INHIBITION was 23.45%.
For `Cc1cc(C)nc(C2CCN(C(=O)CCn3nnc4ccccc43)C2)n1` (stereo not drawn) the value was 13.22%; for `COc1cccc(CCn2ccnc2-c2cn(C3CCNCC3)nn2)c1`, -14.82%.
Consider `O=C(Nc1ccc(Cl)cc1)c1nn(C2CCS(=O)(=O)C2)c2c1CCCC2` (stereo not drawn), for which the INHIBITION is listed as 14.16%.
With `O=C(NC[C@H]1C[C@@H]2CN(C(=O)c3ccco3)C[C@@H]2O1)c1ccsc1` the figure was 34.93%; with `O=C(NCc1ccncc1)N(Cc1ccccc1F)C1CC1`, 14.83%.
On to `O=C(NCC1CCCN1Cc1ccccc1)NCC1(O)CCC1` (stereo not drawn), for which the INHIBITION is recorded as -19.78%.
For the compound `CCOC(=O)NC(CNC(=O)c1cn(C)cn1)CC(C)C` (stereo not drawn), the INHIBITION is 60.9%.
On to `CCCn1nc2c(cc1=O)CN(CCN1CCCC1=O)CC2`, for which the INHIBITION was found to be -33.39%.
For `Cc1cc(NC(=O)CN2CCCC2c2noc(C)n2)n(C)n1` (stereo not drawn), the INHIBITION was 50.76%.
With `O=C(NC[C@H]1OC[C@@H]2CN(Cc3ccco3)CC[C@@H]21)c1cscn1`, the INHIBITION is listed as 66.46%.
With `CN(CC(N)=O)C(=O)CCCn1ccc2cc(Cl)ccc21` the figure was 28.42%; with `CC(=O)N1CCC2(CC1)CN(CC1CC1)c1ccc(F)cc12`, -18.44%; with `Cn1nc(-c2ccccc2)cc1[C@H]1CN2CC[C@H]1C[C@@H]2CNS(C)(=O)=O`, 62.25%.
Consider `Cc1ccc2cc(C(=O)N3CCC(O)(C(F)(F)F)CC3)ccc2n1`, for which the INHIBITION is -13.42%.
Take `CN1CC2(CCN(S(=O)(=O)C3CC3)CC2)c2ccccc21`: the INHIBITION came out at 13.26%.
Take `O=C(NCC1(Sc2ccccc2)CC1)c1cc[nH]n1`: the INHIBITION was found to be 32.51%.
For `CC(=O)c1c(F)cccc1NCC(O)C1CC1` (stereo not drawn), the INHIBITION was 31.96%.
For the compound `CCC(CC)n1nc(C)cc1NC(=O)CC1CCOCC1`, the INHIBITION is reported as -28.5%.
As for `Cc1ccc(-c2nc(CN3CCN(C(=O)C4CC4)CC3)cs2)o1`, the INHIBITION is listed as -21.93%.
Turning to `CN1CCN(C(=O)C2CCN(c3cccnn3)CC2)CC1`, the INHIBITION is 54.49%.
As for `CCOCc1cncc2c1CCN(S(=O)(=O)c1ccc(C)cc1)C2`, the INHIBITION was found to be 70.13%.
As for `Cc1nc(NC(=O)c2c(-n3cnnn3)sc(C)c2C)sc1C`, the INHIBITION was determined as 60.67%.
As to `Cc1cc(CN2CC[C@H]3C[C@H](c4nc(C5CC5)cs4)O[C@@H]3C2)no1`, the INHIBITION is reported as 35.84%.
In the case of `CC(O)CN1CCC(CNCc2ccc(C(N)=O)cc2)CC1` (stereo not drawn), the INHIBITION came out at -63.41%.
As to `Cc1c(C(=O)N2CCC2(C)C)nnn1-c1cccc2cnccc12`, the INHIBITION is on record as 9.78%.
Regarding `c1cnn(CC2CN(Cc3nc(C4CC4)no3)CCO2)c1` (stereo not drawn), the INHIBITION worked out at 9.41%.
As for `CCNCc1ccc(OCc2ccc3c(c2)OCCO3)cc1`, the INHIBITION worked out at 12.94%.
Turning to `Cc1cc(C)cc(-c2cc(C3CCOC3)c(C#N)c(N)n2)c1` (stereo not drawn), the INHIBITION is on record as 59.27%.
For `CC(C)c1nnc2n1CCN(C(=O)c1ccc3c(c1)COC3)C2` the value was 57.75%.
